# Paper PMC6602471
# In all, about 1,300 sequences were measured (“log fluorescence intensity”: median about 8.3, highest 2% from about 12 on). What follows is part of a selection rich in the highest values, with near analogues and random picks from the rest.
# Biological target: T1, ETS1 (Homo sapiens, UniProt P14921 1-441)
# T1 sequence: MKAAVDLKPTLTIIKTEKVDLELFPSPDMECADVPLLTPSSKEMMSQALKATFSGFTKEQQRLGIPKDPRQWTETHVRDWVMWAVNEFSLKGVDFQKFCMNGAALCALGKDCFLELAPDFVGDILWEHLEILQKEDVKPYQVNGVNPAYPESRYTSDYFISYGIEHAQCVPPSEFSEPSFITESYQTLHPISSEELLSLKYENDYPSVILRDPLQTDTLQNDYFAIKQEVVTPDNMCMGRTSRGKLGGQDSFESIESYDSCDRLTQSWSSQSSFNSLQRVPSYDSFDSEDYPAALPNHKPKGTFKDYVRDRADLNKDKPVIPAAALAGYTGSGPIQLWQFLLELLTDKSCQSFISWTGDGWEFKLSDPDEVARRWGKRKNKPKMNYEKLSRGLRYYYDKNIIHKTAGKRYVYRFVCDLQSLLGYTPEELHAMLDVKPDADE
# Test: custom PBM; custom protein-binding microarray; buffer, salt, pH and temperature not stated; high values mean tight binding
# Conditions: dsDNA, one strand shown
row,Sequence,binding signal
1,GGAAAAAGGCCCAGGGTATCACCGGAAGTGGGCTTAGTCTTGATTCGCTTGACGCTGCTG,11.4 log fluorescence intensity
2,CGGAAGTGTCGTAAACGGCGGATATCCGGTTCTTCTGTCTTGATTCGCTTGACGCTGCTG,12.4 log fluorescence intensity
3,GGGAAGTGTCGTAAACGTCGGATATCCGGTTCTTCTGTCTTGATTCGCTTGACGCTGCTG,11.9 log fluorescence intensity
4,CAGCATAGGACTTCTTCCCTGAACCAATTGATAACCGTCTTGATTCGCTTGACGCTGCTG,8.33 log fluorescence intensity
5,CGGAAGTGTCGTAAACGTCGGATGTCCGGTTCTTCTGTCTTGATTCGCTTGACGCTGCTG,9.65 log fluorescence intensity
6,CGGAACTGTCGTAAACGTCGGATATCCGGTTCTTCTGTCTTGATTCGCTTGACGCTGCTG,11.8 log fluorescence intensity
7,GGAAAAAGCCCCAGGGTAACACCGGAAGTGGGCTTAGTCTTGATTCGCTTGACGCTGCTG,12.1 log fluorescence intensity
8,CGGAAGTGTCGTAAACGTCGTATATCCGGTTCTTCTGTCTTGATTCGCTTGACGCTGCTG,11.8 log fluorescence intensity
9,TCCGGCTACCAGCTCCACCCACTTCAGGCCTTATAGGTCTTGATTCGCTTGACGCTGCTG,8.46 log fluorescence intensity
10,AATTAATTTCTGCCCTTATTCGCACGTGCCATAACAGTCTTGATTCGCTTGACGCTGCTG,8.33 log fluorescence intensity
11,TAAAGGGAAGACGGTTGTGGTAGTTCCGGGCATTAAGTCTTGATTCGCTTGACGCTGCTG,8.59 log fluorescence intensity
12,GGAAAAAGGCCTAGGGTAACACCGGAAGTGGGCTTAGTCTTGATTCGCTTGACGCTGCTG,12.1 log fluorescence intensity
13,GTGTATAGGATCCCATCCAACACACGCGTTAAAATGGTCTTGATTCGCTTGACGCTGCTG,8.37 log fluorescence intensity
14,GGAAAAAGGCCCAGTGTAACACCGGAAGTGGGCTTAGTCTTGATTCGCTTGACGCTGCTG,12 log fluorescence intensity
15,CGGAAGTGTCGTAAACGTCGGATATCCCGTTCTTCTGTCTTGATTCGCTTGACGCTGCTG,8.7 log fluorescence intensity
16,TAAAGGGAAGAAGGTTGTGGTAGTTCCGGGTATTAAGTCTTGATTCGCTTGACGCTGCTG,8.45 log fluorescence intensity
17,CGGAAGTGTCGTAAACGTCGGATTTCCGGTTCTTCTGTCTTGATTCGCTTGACGCTGCTG,12.5 log fluorescence intensity
18,GCTGCTGCGGTGCATACCCCACCGGATGTGACCCCTGTCTTGATTCGCTTGACGCTGCTG,10.1 log fluorescence intensity
19,GCTGCTGCGGTGCACACCCCACCGGATGTGACCCCGGTCTTGATTCGCTTGACGCTGCTG,10.3 log fluorescence intensity
20,GCTGCAGCGGTGCATACCCCACCGGATGTGACCCCGGTCTTGATTCGCTTGACGCTGCTG,10.4 log fluorescence intensity
21,GAAAAAAGGCCCAGGGTAACACCGGAAGTGGGCTTAGTCTTGATTCGCTTGACGCTGCTG,12.1 log fluorescence intensity
22,GGAAAAAGGCCCAGGGTAACACCGGAAATGGGCTTAGTCTTGATTCGCTTGACGCTGCTG,11.5 log fluorescence intensity

row,Sequence,binding signal
1,GGAAAAAGGCCCAGGCTAACACCGGAAGTGGGCTTAGTCTTGATTCGCTTGACGCTGCTG,12.1 log fluorescence intensity
2,GAAAGGGAAGACGGTTGTGGTAGTTCCGGGTATTAAGTCTTGATTCGCTTGACGCTGCTG,8.75 log fluorescence intensity
3,CACAATTTTTATAGTAATGTAGCACGCGTAACTCCTGTCTTGATTCGCTTGACGCTGCTG,8.41 log fluorescence intensity
4,CGGAAGTGTCGTAAACGTCGGATATCCGGTTATTCTGTCTTGATTCGCTTGACGCTGCTG,12.1 log fluorescence intensity
5,CGGAAGTGTCGTAAACGTCGGATATCCGGTTCGTCTGTCTTGATTCGCTTGACGCTGCTG,11.9 log fluorescence intensity
6,TGTCGGGTAAGGGAATATAGATCACGTGAATGAAAAGTCTTGATTCGCTTGACGCTGCTG,8.36 log fluorescence intensity
7,CGGAAGTGTCGTAAACGTCTGATATCCGGTTCTTCTGTCTTGATTCGCTTGACGCTGCTG,11.8 log fluorescence intensity
8,ACTGCTGCGGTGCATACCCCACCGGATGTGACCCCGGTCTTGATTCGCTTGACGCTGCTG,10.4 log fluorescence intensity
9,TAAAGGGAAGACGGTTGTGGGAGTTCCGGGTATTAAGTCTTGATTCGCTTGACGCTGCTG,8.37 log fluorescence intensity
10,GGAACAAGGCCCAGGGTAACACCGGAAGTGGGCTTAGTCTTGATTCGCTTGACGCTGCTG,11.9 log fluorescence intensity
11,TAAAGGGAAGACGGTTGTGGTAGTTGCGGGTATTAAGTCTTGATTCGCTTGACGCTGCTG,8.38 log fluorescence intensity
12,CGGAAGTGTCGAAAACGTCGGATATCCGGTTCTTCTGTCTTGATTCGCTTGACGCTGCTG,12 log fluorescence intensity
13,TAAAGGGAAGACGGTTGTGGTAGTTCCGGGTATCAAGTCTTGATTCGCTTGACGCTGCTG,8.76 log fluorescence intensity
14,CCGAAGTGTCGTAAACGTCGGATATCCGGTTCTTCTGTCTTGATTCGCTTGACGCTGCTG,12 log fluorescence intensity
15,TCCGGCTACCACCTCCACCCACTTCAGGCCTTGTAGGTCTTGATTCGCTTGACGCTGCTG,8.32 log fluorescence intensity
16,TAAAGGGAAGACGATTGTGGTAGTTCCGGGTATTAAGTCTTGATTCGCTTGACGCTGCTG,8.5 log fluorescence intensity
17,GCTGCTGCGGTGCATACACCACCGGATGTGACCCCGGTCTTGATTCGCTTGACGCTGCTG,10.2 log fluorescence intensity
18,TCCGGCTACCAGCTCCACCCACTTCAAGCCTTGTAGGTCTTGATTCGCTTGACGCTGCTG,8.4 log fluorescence intensity
19,TAAAGGGAAGACGGTTGTGGTAGTTCCGGGTATTCAGTCTTGATTCGCTTGACGCTGCTG,8.52 log fluorescence intensity
20,GCTGCTACGGTGCATACCCCACCGGATGTGACCCCGGTCTTGATTCGCTTGACGCTGCTG,10.3 log fluorescence intensity
21,TCCGGCTACCAGCTCCACTCACTTCAGGCCTTGTAGGTCTTGATTCGCTTGACGCTGCTG,8.4 log fluorescence intensity
22,CGGAAGTGTCGTAAACGACGGATATCCGGTTCTTCTGTCTTGATTCGCTTGACGCTGCTG,12.4 log fluorescence intensity

row,Sequence,binding signal
1,TAAAGGGAAGACGGTTCTGGTAGTTCCGGGTATTAAGTCTTGATTCGCTTGACGCTGCTG,8.63 log fluorescence intensity
2,TAAAGGGAAGAGGGTTGTGGTAGTTCCGGGTATTAAGTCTTGATTCGCTTGACGCTGCTG,8.6 log fluorescence intensity
3,TAAAGGGAAGACGGTTGTAGTAGTTCCGGGTATTAAGTCTTGATTCGCTTGACGCTGCTG,8.81 log fluorescence intensity
4,CGGAAGTGTCGTAAACGTCGGATATCGGGTTCTTCTGTCTTGATTCGCTTGACGCTGCTG,8.65 log fluorescence intensity
5,CGGAAGTGTCGTAAACTTCGGATATCCGGTTCTTCTGTCTTGATTCGCTTGACGCTGCTG,11.9 log fluorescence intensity
6,GCTGCTGCTGTGCATACCCCACCGGATGTGACCCCGGTCTTGATTCGCTTGACGCTGCTG,9.42 log fluorescence intensity
7,GCTGCTGCGCTGCATACCCCACCGGATGTGACCCCGGTCTTGATTCGCTTGACGCTGCTG,10.1 log fluorescence intensity
8,TAAAGGGAAGACGCTTGTGGTAGTTCCGGGTATTAAGTCTTGATTCGCTTGACGCTGCTG,8.41 log fluorescence intensity
9,TAAAGGGAAGACCGTTGTGGTAGTTCCGGGTATTAAGTCTTGATTCGCTTGACGCTGCTG,8.5 log fluorescence intensity
10,GGAAACAGGCCCAGGGTAACACCGGAAGTGGGCTTAGTCTTGATTCGCTTGACGCTGCTG,11.8 log fluorescence intensity
11,GATTAATTTCTGCCCTTATTCGTACGTGCCATAACAGTCTTGATTCGCTTGACGCTGCTG,8.36 log fluorescence intensity
12,GGAAAAAGGCCCAGGGTAACACCGGAAGTGGGCATAGTCTTGATTCGCTTGACGCTGCTG,12 log fluorescence intensity
13,CGGAAGAGTCGTAAACGTCGGATATCCGGTTCTTCTGTCTTGATTCGCTTGACGCTGCTG,11.8 log fluorescence intensity
14,GCTGCTGCGGTGCATACCCCACCAGATGTGACCCCGGTCTTGATTCGCTTGACGCTGCTG,8.36 log fluorescence intensity
15,AGGAAGTGTCGTAAACGTCGGATATCCGGTTCTTCTGTCTTGATTCGCTTGACGCTGCTG,12 log fluorescence intensity
16,GCTGCTGCGGTGCATACCCCAGCGGATGTGACCCCGGTCTTGATTCGCTTGACGCTGCTG,8.5 log fluorescence intensity
17,GCTGCTGCGGTGCATACCCCACCGGATGTGTCCCCGGTCTTGATTCGCTTGACGCTGCTG,9.62 log fluorescence intensity
18,TAAAGGAAAGACGGTTGTGGTAGTTCCGGGTATTAAGTCTTGATTCGCTTGACGCTGCTG,8.77 log fluorescence intensity
19,TCCGGCTACCAGCTGCACCCACTTCAGGCCTTGTAGGTCTTGATTCGCTTGACGCTGCTG,8.44 log fluorescence intensity
20,TACTGACTTATATATGCGAGTGCACATGAATAGACCGTCTTGATTCGCTTGACGCTGCTG,8.33 log fluorescence intensity
21,GGAAAAAGGCCCAGGGTCACACCGGAAGTGGGCTTAGTCTTGATTCGCTTGACGCTGCTG,11.9 log fluorescence intensity
